Screening data from PubChem BioAssay.
beta cell repl: induces beta-cell replication in MIN6 cells | actives 0.29% (n = 330,000) | proliferation, % at 10 µM | AID 2380 | MIN6 cells proliferation, ATPlite luminescence, 48 h; cells starved in 0.2% serum; 100% = growth in 10% serum;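 active = compounds whose signal lies at least 3.5 SD above the mean of all wells on their plate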
OPRM1-OPRD1 ag: OPRM1-OPRD1 heterodimerization agonism | AID 504326 | P35372+P41143 | actives 0.3% (n = 340,000) | activation, % at 9.3 µM | cells, luminescence; in the data active = activation above about 18%
Target sequence (P35372 whole entry, looked up): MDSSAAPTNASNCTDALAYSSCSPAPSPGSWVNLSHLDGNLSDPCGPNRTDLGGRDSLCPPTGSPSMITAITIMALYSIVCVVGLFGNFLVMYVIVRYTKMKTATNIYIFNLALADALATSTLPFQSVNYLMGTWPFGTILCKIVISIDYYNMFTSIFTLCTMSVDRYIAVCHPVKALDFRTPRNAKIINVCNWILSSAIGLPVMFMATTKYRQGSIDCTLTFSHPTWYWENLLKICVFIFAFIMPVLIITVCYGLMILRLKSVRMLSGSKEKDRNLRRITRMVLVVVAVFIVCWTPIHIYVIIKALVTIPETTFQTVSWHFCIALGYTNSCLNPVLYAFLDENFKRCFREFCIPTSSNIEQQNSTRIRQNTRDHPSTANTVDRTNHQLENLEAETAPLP
Target sequence (P41143 whole entry, looked up): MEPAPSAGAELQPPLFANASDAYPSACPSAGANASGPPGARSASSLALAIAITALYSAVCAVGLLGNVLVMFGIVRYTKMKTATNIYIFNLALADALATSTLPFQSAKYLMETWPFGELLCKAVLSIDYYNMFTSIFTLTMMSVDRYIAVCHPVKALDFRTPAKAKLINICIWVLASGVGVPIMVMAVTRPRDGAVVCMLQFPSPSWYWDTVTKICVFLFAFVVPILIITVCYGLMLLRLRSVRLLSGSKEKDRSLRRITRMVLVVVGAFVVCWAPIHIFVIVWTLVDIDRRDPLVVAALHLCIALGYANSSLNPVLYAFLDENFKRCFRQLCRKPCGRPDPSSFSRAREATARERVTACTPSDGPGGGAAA
pCIP destab: p/CIP protein destabilization | actives 0.01% (n = 290,000) | decrease of EGFP signal, % at 10 µM | Q05BA5 | F442A p/CIP-EGFP cells, EGFP fluorescence, 16 h;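 active = EGFP signal decrease of at least 30% at 10 µM or well 3 SD below plate mean, unless failing retest; inactive = the rest, including hits failing retest or dose response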
MOR-DOR inv ag: inverse agonist of human OPRM1-OPRD1 heterodimerization | inhibition, % at 9.3 µM | cell-based MOR-DOR heterodimer luminescence, inverse agonism | AID 504357 | actives 0.21% (n = 340,000); in the data active = inhibition above about 22%, passing the limit was not always enough
HTR5A ag ctr: activates human HTR5A in OPRM1-OPRD1 agonist counter-screen | P47898 | HTR5A agonist assay, luminescence, cell-based | activation, % at 9.3 µM | actives 0.61% (n = 340,000) | AID 504692; in the data active = activation mostly above about 9.5%, no sharp cut-off; inactive = mostly below about 7.6%
HTR5A inv ag: HTR5A inverse agonism, opioid heterodimer counter-screen. P47898. HTR5A cell line, luminescence. inhibition, % at 9.3 µM. actives 0.083% (n = 340,000). AID 504634; in the data active = inhibition mostly above about 23%, no sharp cut-off; inactive = mostly below about 18%
OPRM1-D1 inv cf: OPRM1-OPRD1 heterodimer inverse agonism, confirmation. inhibition, % at 9.3 µM. AID 504900. actives 20% (n = 580). cells expressing OPRM1/OPRD1 heterodimer, luminescence. shares compounds with MOR-DOR inv ag; in the data active = inhibition above about 32%
HTR5A inv count: counter-screen for OPRM1-OPRD1 inverse agonists: human HTR5A inverse agonism. shares compounds with MOR-DOR inv ag. HTR5A-expressing cells, luminescence. inhibition, % at 9.3 µM. 580 tested, under 10 active; call rule not given here
Large screens that a line does not name were inactive (follow-up assays come after a bar, where shown). The list is not random: actives were taken first. Their share in the collection is about 1.4%.

Cc1ccccc1OCCCN1C(=O)C(=O)c2cccc(C)c21	MOR-DOR inv ag 50 | OPRM1-D1 inv cf inactive | HTR5A inv count inactive
Cc1cc(C)c(C)c(S(=O)(=O)N2CCN(C(=O)c3ccccc3OCc3c(C)noc3C)CC2)c1C	none (no result: pCIP destab)
CN(C)S(=O)(=O)c1cccc(C(=O)Nc2ccccc2[N+](=O)[O-])c1	MOR-DOR inv ag 34.0 | OPRM1-D1 inv cf inactive | HTR5A inv count inactive
Cc1ccc2nc(N(CCCN(C)C)C(=O)c3ccc(S(=O)(=O)N4CCOCC4)cc3)sc2c1	none
CC(=O)C(Sc1nn(C)c(=S)s1)C(=O)Nc1ccccc1 (stereo unspecified)	MOR-DOR inv ag 72.1 | OPRM1-D1 inv cf inactive | HTR5A inv count inactive
CCN(CC)C(=O)N1CCN(c2c([N+](=O)[O-])c(=O)oc3ccccc23)CC1	none (no result: pCIP destab)
O=S(=O)(Nc1cccc2ncccc12)c1cccs1	MOR-DOR inv ag 47 | OPRM1-D1 inv cf inactive | HTR5A inv count inactive
COC(=O)C1CN(Cc2ccccc2)C(=O)C1=O (stereo unspecified)	none (no result: beta cell repl, pCIP destab)
COc1ccc(N(C(=O)c2snc(C(N)=O)c2N)C(C(=O)NC2CCCC2)c2cccs2)cc1OC (stereo unspecified)	none
CCOc1ccc(N=C2C(=O)Nc3ccc(C)c(Br)c32)cc1	MOR-DOR inv ag 53 | OPRM1-D1 inv cf 83 | HTR5A inv count inactive
Cc1cn(C2CCCO2)c(=O)nc1N (stereo unspecified)	none (no result: beta cell repl, pCIP destab)
Cc1ccc2c(c1Br)/C(=N/N1C(=O)c3ccccc3C1=O)C(=O)N2	MOR-DOR inv ag 65 | OPRM1-D1 inv cf inactive | HTR5A inv count inactive
Cn1cnc([N+](=O)[O-])c1S(=O)(=O)Oc1ccccc1	MOR-DOR inv ag 40 (no result: beta cell repl, pCIP destab) | OPRM1-D1 inv cf inactive | HTR5A inv count inactive
Cc1ccc(C2C(C(=O)c3cc4ccccc4o3)=C(O)C(=O)N2CCN2CCOCC2)o1 (stereo unspecified)	MOR-DOR inv ag 41.6 | OPRM1-D1 inv cf inactive | HTR5A inv count inactive
COc1ccc(S(=O)(=O)NNc2nc(C)cc(C)n2)cc1Br	MOR-DOR inv ag 31 (no result: pCIP destab) | OPRM1-D1 inv cf inactive | HTR5A inv count inactive
CC(=O)N(C)c1ccc(N=C2C(=O)Nc3ccccc32)cc1	MOR-DOR inv ag 57 (no result: beta cell repl) | OPRM1-D1 inv cf inactive | HTR5A inv count inactive
NC(=S)c1cc2ccc(O)cc2oc1=O	MOR-DOR inv ag 31 (no result: beta cell repl) | OPRM1-D1 inv cf inactive | HTR5A inv count inactive
COC(=O)c1ccc(C(=O)OC)nc1	none
Cc1cccc(OCCN2C(=O)C(=O)c3cc(C)ccc32)c1	MOR-DOR inv ag 29.6 | OPRM1-D1 inv cf inactive | HTR5A inv count inactive
Cc1ccc(C(=O)NCC(=O)OCC(=O)c2ccc(C)c([N+](=O)[O-])c2)cc1	MOR-DOR inv ag 51 | OPRM1-D1 inv cf 42 | HTR5A inv count inactive
O=C(CSc1nnnn1-c1ccc(Cl)cc1)NC1CCS(=O)(=O)C1 (stereo unspecified)	none (no result: pCIP destab)
COc1ccc(NC(=S)Nc2nc(CC(=O)Nc3ccccc3OC)cs2)cc1	MOR-DOR inv ag 36.1 | OPRM1-D1 inv cf inactive | HTR5A inv count inactive
O=C(NNc1cc(Br)c(O)c(Br)c1)c1ccccc1	MOR-DOR inv ag 79 | OPRM1-D1 inv cf 75 | HTR5A inv count inactive
Cc1cc(C(=O)NNc2ccc(F)cc2)no1	MOR-DOR inv ag 35.5 | OPRM1-D1 inv cf inactive | HTR5A inv count inactive
CCCCCCC[C@@H](C/C=C/CCC(=O)N(C)C/C(=C/Cl)C/C(=C\C(=O)N1CC(OC)=CC1=O)OC)OC	MOR-DOR inv ag 39 (no result: pCIP destab) | OPRM1-D1 inv cf inactive | HTR5A inv count inactive
Cn1c(N)c(C(=O)COC(=O)Cc2cccc(C(F)(F)F)c2)c(=O)n(C)c1=O	none (no result: pCIP destab)
COc1ccccc1NCC(=O)c1ccc(C)c(C)c1	MOR-DOR inv ag 31 | OPRM1-D1 inv cf inactive | HTR5A inv count inactive
COc1ccc(Br)cc1S(=O)(=O)NCCc1cccs1	none (no result: pCIP destab)
CCN(CC)CC(C)(C)C(=O)/C=C/c1ccc(/C=C/C(=O)C(C)(C)CN(CC)CC)cc1	MOR-DOR inv ag 43.4 (no result: beta cell repl, pCIP destab) | OPRM1-D1 inv cf inactive | HTR5A inv count inactive
O=C(CNC(=O)c1ccc(Br)o1)OCC(=O)c1cccc([N+](=O)[O-])c1	MOR-DOR inv ag 83.5, HTR5A inv ag 35.7 | OPRM1-D1 inv cf inactive | HTR5A inv count inactive
COC(=O)C1=C(C)N(CC2CC2)C(=NCc2cccc(C(F)(F)F)c2)N[C@H]1c1ccccc1	none (no result: pCIP destab)
Cc1cc(C(=O)NNC(=S)NC(C)c2ccccc2)c2ccccc2n1 (stereo unspecified)	MOR-DOR inv ag 34 | OPRM1-D1 inv cf inactive | HTR5A inv count inactive
Cn1cnc([N+](=O)[O-])c1S(=O)(=O)c1cccc(Cl)c1	MOR-DOR inv ag 29 | OPRM1-D1 inv cf inactive | HTR5A inv count inactive
Cc1ccc(C2Nc3ccccc3NC3=C2C(=O)CC(C)(C)C3)c(O)c1 (stereo unspecified)	none
Cc1ccc(OCc2cc(C(=O)NC3CCc4ccccc43)no2)cn1 (stereo unspecified)	none
CC(C)C(=O)Nc1cccc(COc2ccc(CN(CCc3ccccc3)C(=O)OC(C)(C)C)cc2)c1	none (no result: beta cell repl, pCIP destab)
O=C(COC(=O)c1cnccn1)c1cccc([N+](=O)[O-])c1	MOR-DOR inv ag 65.5 | OPRM1-D1 inv cf inactive | HTR5A inv count inactive
CC(=O)c1cccc(N2C(=O)CC(N3CCN(S(=O)(=O)c4ccc(Cl)cc4)CC3)C2=O)c1 (stereo unspecified)	none (no result: pCIP destab)
COC(=O)c1ccc(CSCc2ccc(C#N)cc2)cc1	none (no result: OPRM1-OPRD1 ag, MOR-DOR inv ag, HTR5A ag ctr, HTR5A inv ag)
CN(C)S(=O)(=O)c1cccc(COC(=O)c2ccc3c(c2)OCO3)c1	none
CC(C)S(=O)(=O)c1cnc(N2CCOCC2)nc1N	none
O=C(C[C@@H]1C/C=C/CCCC(=O)O[C@H](c2ccccc2)CNC1=O)N[C@H](CO)Cc1ccccc1	none (no result: pCIP destab)
CCOc1ccc(NC(=O)CN(C)C(=O)C2CCN(C(=O)Nc3ccccc3)CC2)cc1OCC	none (no result: beta cell repl, pCIP destab)
CC(C)=C[C@H]1C[C@H](C)[C@H]2CC[C@H](C)c3c(O[C@@H]4OC[C@@H](O)[C@H](O)C4O)c(O)c(C)c1c32 (stereo partly specified)	none (no result: pCIP destab)
Cc1cc(C)nc(NNS(=O)(=O)c2ccc(Cl)cc2)n1	MOR-DOR inv ag 45 (no result: pCIP destab) | OPRM1-D1 inv cf inactive | HTR5A inv count inactive
CCCCn1c(N)c(N(CC(C)C)C(=O)c2cc(S(=O)(=O)N3CCCCC3)ccc2C)c(=O)[nH]c1=O	none (no result: pCIP destab)
O=C(NCc1ccccc1)C(c1ccncc1)N(C(=O)c1ccccn1)c1ccccc1 (stereo unspecified)	none
Cc1cnn(CCC(=O)NNC(=S)Nc2ccc(F)cc2)c1	MOR-DOR inv ag 31 | OPRM1-D1 inv cf 40 | HTR5A inv count inactive
